# BAZ2B inh: blocks human BAZ2B. AlphaScreen BAZ2B-H3K14Ac peptide displacement. Potency, µM (doses to about 114 µM), for the others: at the highest dose activity change, negative = inhibition, usual class: inhibitors. 360,000 tested, 4.4% active. AID 504333; further: potency means the concentration at half of the fitted maximal effect; on the % scale 0 is the no-effect control and ±100 the full control effect; nearly all actives have a fitted effect of over 60% in size
#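 AlphaScreen displacement: compounds (up to 110uM) incubated 30 min at room temperature with a preformed 50 nM BAZ2B/50 nM biotinylated H3K14Ac peptide complex in PBS pH 7.4 with Tween-20. Donor and acceptor beads at 10 ug/mL final added, 20 min light-protected before reading.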
# HP1b chromo inh: blocks HP1-beta chromodomain binding to methylated histone tails. AlphaScreen HP1-beta / biotin-H3K9me3 peptide binding. Potency, µM (top dose mostly 114 µM), without a hit: top-dose activity change, negative = inhibition, usual class: inhibitors. 390,000 tested, 0.56% active. AID 540317; further: potency means the concentration at half of the fitted maximal effect; nearly all actives have a fitted effect of over 70% in size
#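 HP1-beta protein (50 nM final) preincubated 30 min at room temperature with biotinylated H3(1-18)K9me3 peptide (50 nM) in PBS pH 7.4, 0.01% Tween-20, then compound added for 30 min. AlphaScreen streptavidin donor/nickel chelate acceptor beads (10 ug/mL final), 30 min dark, luminescence read.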
# KAT2A inh: inhibitors of human GCN5L2 histone acetyltransferase; Q92830; AID 504327; GCN5L2 HAT assay, ThioGlo1 CoA-SH fluorescence; 390,000 tested, 0.21% active; Potency, µM (doses to about 58.9 µM), without a hit: top-dose activity change, negative = inhibition, usual class: inhibitors; further: potency means the concentration at half of the fitted maximal effect; on the % scale 0 is the no-effect control and ±100 the full control effect
#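 GCN5L2 (20 nM) in 50mM HEPES pH 7.5, 0.1mM EDTA, 0.01% Tween-20 preincubated 15 min with compounds at room temperature. Reaction started with H3(1-25) 75uM, acetyl-CoA 70uM, ThioGlo1 50uM; CoA-thiol fluorescence (Ex340/Em540) read at 0 and 20 min.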
# JMJD2A Tudor inh: blocks the human JMJD2A Tudor domain; O75164; AlphaScreen JMJD2A-Tudor / H3K4me3 peptide binding; Potency, µM (highest dose often 114 µM), for inactives: at the highest dose activity change, negative = inhibition, actives largely listed as inhibitors; 390,000 tested, 4.4% active; AID 504339; further: potency means the concentration at half of the fitted maximal effect; on the % scale 0 is the no-effect control and ±100 the full control effect; nearly all actives have a fitted effect of over 50% in size
# PLK1 PBD block: PLK1 (human) polo-box domain binding inhibition. Plk1 PBD binding of FITC phosphopeptide, fluorescence polarization. Potency, µM, for the others: max response, negative = inhibition, hits mostly inhibitors. 360,000 tested, 2.8% active. AID 720504; further: potency means the concentration at half of the fitted maximal effect; series mostly up to about 57 µM; on the % scale 0 is the no-effect control and ±100 the full control effect; nearly all actives have a fitted effect of over 65% in size
# PI5P4Ka inh: PI5P4K alpha (human) kinase inhibition; PI5P4Kalpha enzyme, ADP-Glo luminescence, 60 min; stronger effect = lower value; 330,000 tested, 1.2% active; max response, %; P48426; AID 652105; active means max response of -50% or lower; inconclusive means between -30% and -50%; inactive means -30% or higher; further: value at the top dose of about 77 µM; on the % scale 0 is the no-effect control and ±100 the full control effect
# Target sequence (P48426 whole entry, looked up): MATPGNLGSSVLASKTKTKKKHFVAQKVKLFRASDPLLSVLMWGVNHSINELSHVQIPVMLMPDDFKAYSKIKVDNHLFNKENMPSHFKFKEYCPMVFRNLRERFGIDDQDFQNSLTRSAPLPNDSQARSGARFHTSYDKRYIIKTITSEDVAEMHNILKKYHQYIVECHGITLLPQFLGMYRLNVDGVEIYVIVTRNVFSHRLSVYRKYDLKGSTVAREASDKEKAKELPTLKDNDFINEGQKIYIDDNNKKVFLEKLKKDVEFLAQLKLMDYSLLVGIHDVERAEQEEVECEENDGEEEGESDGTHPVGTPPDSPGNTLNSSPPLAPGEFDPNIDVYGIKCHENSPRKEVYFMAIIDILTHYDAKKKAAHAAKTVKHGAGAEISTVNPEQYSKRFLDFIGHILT
#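 Reactions run in 0.038 M HEPES pH 7.4, 0.28 mM EGTA, 0.1% CHAPS and 5% DMSO, with PI5P4Kalpha, substrate, compound and 5 microM ATP final, one hour at room temperature. Readout is ADP-Glo luminescence.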
# * hit, by the source's call; ? = inconclusive; nt = no result given; [ ] = remark or other dose. Hits are enriched below; roughly 7% of the tested compounds scored in any of these assays. Unless noted, the call rests on the fitted dose curve; in most records, active means well fitted curve in the direction sought with a large enough effect; inconclusive means small, poorly fitted or top-dose-only effect, or another doubt; inactive means no such curve, though single readings can be large; an effect the other way counts as inactive or inconclusive.
SMILES,BAZ2B inh,HP1b chromo inh,KAT2A inh,JMJD2A Tudor inh,PLK1 PBD block,PI5P4Ka inh
Cc1ccc2c(c1)c1c3n2CCN(C(=O)c2ccc(C(F)(F)F)cc2)C3CCC1 (configuration not stated),28µM*,-7%,1%,?,nt,nt
Cc1c(Cl)ccc2c(C(=O)O)cc(-c3ccccc3)nc12,?,13%,-16%,-13%[11.4 µM],24µM*,3
COCCN(C(=O)CSc1nnc(-c2cccc(Cl)c2)n1N)c1c(N)n(CC(C)C)c(=O)[nH]c1=O,nt,nt,nt,nt,-21%,-1
COC(=O)C1CCN(S(=O)(=O)Cc2ccccc2Cl)CC1,12%,31%,-4%,-6%,-18%,-3
CC(C)(C)c1ccc(-c2n[nH]c(=S)n2CC2CCCO2)cc1 (configuration not stated),-19%,0%,-10%,32µM*,-8%,0
Cc1cc(N2CCN(c3ccccc3F)CC2)nc2cc(O)ccc12,?,29%,13µM*,-16%,5%,8
CCS(=O)(=O)n1nc(-c2ccco2)nc1SC,21%,?,nt,28µM*,9.5µM*,?
CCOc1ccc(Nc2ccc(N)c(S(=O)(=O)O)c2)cc1,nt,50µM*,nt,56µM*,?,-60*
COc1cccc(NC(=O)C(=O)NCCc2sc(-c3cccc(C)c3)nc2C)c1,5%,14%[57 µM],0%,-8%,nt,nt
COc1ccc(-c2c(N)n[nH]c2C)cc1OC,-14%,48%,-20%,0%,-5%,1
Cc1ccc(F)c(S(=O)(=O)NC(=O)C2(C)CCN2C(=O)Cc2ccccc2Cl)c1 (configuration not stated),nt,nt,nt,nt,-9%,-1
OCc1cccc[n+]1Cc1ccccc1,nt,40%,nt,5%,-6%,0
Cc1ccc(S(=O)(=O)c2c(C)cc(C)nc2Cl)c(C)c1,4%,46%,-2%,12%,-2%,3
CN(C)c1ccc(-n2cc3c(=O)n(C)c(=O)n(C)c3c2)cc1,35µM*,?,-6%,?,-4%,?
Cc1cc[n+](Cc2ccc([N+](=O)[O-])cc2)cc1,-9%,11%,-1%,-12%,-4%,3
Nc1ccc(S(=O)(=O)N2CCOCC2)cc1,nt,31%,nt,-5%,nt,nt
Cc1cccc(C(=O)NCc2nnc(SCC(=O)NC3=NCCS3)n2C)c1,5%,16%,-3%,40µM*,-2%,4
COc1ccccc1CNC(=O)CSC1=NCCS1,1%,27%,-12%,1%,?,2
CCOc1ccccc1CN1CCc2nc(Nc3ccc4c(c3)OCCO4)ncc2C1,40µM*,?,-25%,56µM*,nt,nt
CCc1cc2cc3c(cc2nc1SCC(=O)N1CCN(C(=O)c2ccco2)CC1)OCO3,-5%,3%,-3%,?,-15%,-5
CC1(C)C2CCC(C2)C1(C)NC(=O)CNC1CCCCC1 (configuration not stated),50µM*,-26%,-6%,-34%[11.4 µM],-9%,0
COc1ccccc1CN1CCN(Cc2ccco2)CC1,25µM*,?,17%,4µM*,2%,-9
Cc1cnc(C(=O)OCC(=O)c2csc(N3CCCCC3)n2)cn1,?,-2%,-18%,?,-14%,-60*
O=C1/C(=C\c2ccc(Cl)c(Cl)c2)CN(C(=O)CCN2CCOCC2)C/C1=C/c1ccc(Cl)c(Cl)c1,nt,-33%,nt,35µM*,-25%,8

# Screening data from PubChem BioAssay.
